# Only a selection was taken, and hits are over-represented in it overall.
# KDM5B inhibitor: Primary screen for KDM5B Histone Demethylases FDH-coupled qHTS. AID 1347165, 2019. Potency, µM (top dose mostly 57.7 µM), hits mostly inhibitors. 220,000 tested, 2.6% active. KDM5B demethylase, FDH-coupled NADH fluorescence (FDH is formaldehyde dehydrogenase). Lysine-specific demethylase 5B (Homo sapiens), Q9UGL1; active = well fitted inhibition curve with a large enough effect; note: 0% is about no effect; nearly all actives have a fitted effect of over 70% in size
#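 Coupled FDH/NAD⁺ fluorescence readout. KDM5BΔAP 200 nM final; compound titration, 10 min RT preincubation; substrate mix 12.5 µM H3K4me3, 25 µM 2-OG, 50 µM Fe(II), 100 µM ascorbate, 0.25 mM NAD⁺, 0.25 U/mL FDH; ΔRFU over 30 min.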
# The depositor's hits bear a star; i = inactive. Potency is the fitted concentration of half-maximal effect.
SMILES,KDM5B inhibitor
Cc1c(CN2CCCC(c3ccc(C(=O)O)cc3)C2)cnn1C (stereo not given),i
COc1cccc(-c2nc3cc(SC)ccc3cc2CN(C)Cc2ccno2)c1,28.2µM*
O=[N+]([O-])c1ccc(N2CCCCC2)nc1,i
CCOc1cccc(/C=C2/Cc3c(O)cccc3C2=O)c1,i
COc1nccc(N2CCC(CC(=O)NCc3ccc(F)c(Cl)c3)CC2)n1,i
O=C(Cn1cccc1-c1nc(-c2ccc(F)cc2)no1)NCCc1ccc(Cl)cc1,i
COc1ccc(-c2noc(-c3nc(Cc4ccccc4)no3)n2)cc1OC,28.2µM*
CC(C)(C)n1cc(-c2cc(C(=O)N3C[C@H]4CC[C@H]3C4)c3ccccc3n2)cn1,31.6µM*
O=C(O)CCc1ccc(S(=O)(=O)NCc2ccco2)cc1,i
COc1ccc(/C=N/OCc2ccc(Cl)cc2Cl)c(OC)c1,i
C=CCNC(=O)c1cnn2c1CN(C(C)=O)CC2,i
COc1cccc(C(=O)N2CCCN(c3nc4ncccc4o3)CC2)c1,i
CN(C)c1ccc(-c2nn3c(CN4CCCCC4)nnc3s2)cc1,i
CNS(=O)(=O)Cc1cccc(CNC(=O)c2cccc(F)c2)c1,i
Cc1noc(C)c1-c1cc(-c2ccccc2O)cn2cncc12,i
O=C(Nc1cccc(-c2nnc3n2CCCC3)c1)c1cnccn1,i
OCC1CN(c2ncccn2)CC12CCN(Cc1ccncc1)CC2 (stereo not given),22.4µM*
COc1ccccc1CNC(=O)Cc1csc2nc(-c3ccc(F)cc3)cn12,i
Fc1ccccc1OCC1CCCN(c2nccc(-c3cccnc3)n2)C1 (stereo not given),28.2µM*
CN(C)c1cccc(NC(=O)c2ccc3c(c2)NC(C)(COc2ccccc2)CO3)c1 (stereo not given),31.6µM*
CC(CN1CCCCC1)OC(=O)c1cc(C(C)(C)C)cc(C(C)(C)C)c1 (stereo not given),i
C#CCNC(=O)CSc1nc2ccccc2nc1C,i
O=C(CCC(=O)c1ccccc1)Nc1ccccc1-c1ccccc1,i
Cc1ccc(CN2CCCC(c3nn(-c4ccc(Cl)cc4)c(=O)[nH]3)C2)cc1 (stereo not given),i
Cc1c(-c2ccc(F)cc2)[nH]c2ccc(CNC(=O)[C@@H]3CCCO3)cc12,28.2µM*
SMILES,KDM5B inhibitor
CCCCNC(=O)C(C#N)c1nc2ccccc2nc1N1CCN(c2ccc(F)cc2)CC1 (stereo not given),i
N#Cc1cc2c(nc1SCc1ccccc1Cl)CCCC2=O,i
Cc1cn2nc(C(=O)NCc3ccc(Br)cc3)cc2c(N2CCCC2)n1,28.2µM*
Cc1noc(C)c1-c1cc2cc(C(C)C)oc2c(N2CCN(C)CC2)n1,i
COC(=O)c1ccc(NS(=O)(=O)c2c(C)c(C)cc(C)c2C)c(C)c1,i
COc1ccc(-c2[nH]nc3ncc(-c4cccnc4OC)nc23)c(C)c1,35.5µM*
O=C1N[C@@H]2CCN(C(=O)c3ccccc3)[C@@H]2C(=O)N1c1ccc(Oc2ccccc2)cc1,i
CCC(C)NC(=O)Cn1ncc2ccccc2c1=O (stereo not given),i
CC(=O)N1CCCC2(C1)CN(C)c1ccc(C(=O)NCC(C)C)cc12 (stereo not given),31.6µM*
COc1ccccc1-c1noc(CCCC(=O)NCc2ccco2)n1,i
Cn1cc(C(NC(=O)c2cccc(Cn3cccn3)c2)C2CC(O)C2)cn1 (stereo not given),i
CC(C)CN(C(=O)Cc1c[nH]c2ccccc12)c1nc2ccccc2s1,i
C[S+](=O)([O-])c1ccc(-c2nc(C(=O)NCCc3ccc(Cl)cc3)n3ccccc23)cc1,89.1µM*
CCOc1ccc2c(c1)cc(C(=O)Nc1cc(C)ccc1F)n2C,i
Cc1sc(NC(=O)c2ccsc2)c(C#N)c1C,i
O=C(Nc1cccc2c1CCCC2)c1cc(Cl)nc(Cl)c1,i
COC(=O)[C@@H]1Cc2ncn(Cc3ccccc3)c2CN1C(=O)C1CCCCC1,i
C=CCNC(=O)C1CCCN(S(C)(=O)=O)CCC(=O)NCC1 (stereo not given),i
CNS(=O)(=O)c1ccc(Oc2ccc3ccc(=O)oc3c2)c([N+](=O)[O-])c1,i
CS(=O)(=O)N1CCCC(C(=O)NCCCN2CCCc3ccccc32)CCNC(=O)CC1 (stereo not given),31.6µM*
O=C(NCCOc1ccccc1)C1CN(Cc2ccccc2)C(=O)N1 (stereo not given),i
O=C(c1ccccc1)C(Cl)C(c1ccccc1)C1(Cl)CCCCC1=O (stereo not given),i
Cn1cnc2ccc(Nc3ccccc3)nc2c1=O,i
Cc1cccc(CC(=O)N[C@@H]2CN(c3ccncn3)C[C@H]2CO)c1,i
COc1ccc(S(=O)(=O)N2CCc3ccccc32)cc1C(=O)N1CCN(c2ccncc2)CC1,i
SMILES,KDM5B inhibitor
O=c1cc(N2CCOCC2)oc2c(-c3cccc4[nH]ccc34)nccc12,i
Cc1cc2oc(C(=O)N(Cc3ccccc3Cl)C3CCS(=O)(=O)C3)cc(=O)c2cc1Cl (stereo not given),i
COc1ccc(CNC(=O)C[C@@H]2C[C@@H](C(C)C)[C@H](CNC(C)=O)C=C2C)cc1,35.5µM*
COc1ccc(F)cc1C(=O)NCc1cc2n(n1)CCN(C(=O)N(C)C)C2,i
Cc1cccc(OCC(=O)Nc2cccc(-c3nc4ccccc4o3)c2)c1C,i
CNc1ncccc1C(=O)N1CC[C@@H](c2ccc3c(c2)OCO3)[C@H](O)C1,28.2µM*
Cc1cc(C)c(CNC(=O)c2nc(-c3ccc(CO)cc3)cc3c2ccn3C)c(=O)[nH]1,35.5µM*
CC(C)(C)NC(=O)NC(=O)Cn1nc(C(=O)O)c2ccccc2c1=O,i
CCOc1ccc(-n2nnnc2CNC(=O)Nc2ccc3c(c2)OCO3)cc1,i
O=C(Nc1c(NC2CCCC2)c2ccccc2oc1=O)c1ccccc1F,i
Cc1ccc(/C(O)=C2\C(=O)C(=O)NC2c2ccccc2)cc1 (stereo not given),i
O=C(CNC(=O)c1ccc(-c2ccccc2)cc1)OCc1ncc(-c2ccccc2)o1,i
CN(C(=O)c1cc2cccc([N+](=O)[O-])c2[nH]1)C1CCCCCC1,i
CC1(C)CC(=O)C(C=Nc2ccccc2)C(=O)C1,i
Cc1c(-c2ccccc2F)[nH]c2ccc(CNS(=O)(=O)C3CC3)cc12,28.2µM*
COc1ccc(C(NC(=O)c2nn(C)c(=O)c3ccccc23)C(C)C)cc1 (stereo not given),i
CN(C)C(=O)CN(C)C(=O)Cn1c(=O)c2c(ncn2Cc2ccco2)n(Cc2ccccc2)c1=O,i
O=C(CN1CCN(c2ccccc2F)CC1)NC(=O)NCC(F)(F)F,i
Cc1oc(-c2ccno2)cc1S(=O)(=O)Nc1cccc2ccccc12,i
COc1ccc(C(C)=O)cc1-c1cccc(C(F)(F)F)c1,i
O=C1CCCC2=C1C(c1ccc(F)cc1F)Nc1nonc1N2 (stereo not given),i
Cc1ccc(-c2ccc3nnc(C)n3n2)cc1S(=O)(=O)Nc1cccc(Cl)c1,i
COC(=O)CC(NC(=O)c1ccc(CS(C)(=O)=O)cc1)c1ccc(C)cc1 (stereo not given),i
COc1ccc(Cl)cc1C(=O)N1CCCN(c2cc(-c3ccccc3)[nH]n2)CC1,i
CN1CC(=O)N(C2CCNCC2)Cc2c1ncnc2N1CCCC1CO (stereo not given),i
COc1cc(NS(=O)(=O)c2cc(C(=O)N3CCCCCC3)cs2)cc(OC)c1,i
CCOc1ccc(NC(=O)C(C#N)=C2CCC(C)CC2)cc1 (stereo not given),i
O=C(NCc1ccoc1)c1ccc2nc(-c3ccc(F)cc3)cn2c1,25.1µM*
COC(=O)CSc1n[nH]c(=O)c2cc(-c3ccc(OC)c(OC)c3)nn12,i
O=c1c2ccccc2cnn1CN1CCN(S(=O)(=O)c2ccccc2Cl)CC1,i
